# Source: PubChem BioAssay (National Center for Advancing Translational Sciences (NCATS))
# Compounds with a hit are over-represented: about 6.1% of the library has one in this group of screens.
# ATXN viability: reduces viability in counter-screen for ATXN expression inhibitors. S2 cells (HEK-293 line with an ATXN2-luciferase reporter) viability, CellTiter-Fluor protease fluorescence, 24 h. Potency, µM (top dose mostly 56.7 µM), usual class: cytotoxic. 400,000 tested, 0.49% active; also: nearly all actives have a fitted effect of over 40% in size
# TGFb SMAD3 inh: TGF-b pathway inhibition; AID 588855; Potency, µM (doses to about 46.1 µM), inactives show top-dose activity, negative = inhibition, actives largely listed as inhibitors; HepG2 CAGA-GFP TGF-b/SMAD3 reporter, GFP fluorescence, 18 h; TGF-beta stimulated, 500 pg/mL final; 410,000 tested, 1.2% active; also: % is scaled to controls: 0 for no effect and ±100 for the full control effect; nearly all actives have a fitted effect of over 65% in size
#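 First, reporter cells (HEPG2 CAGA-GFP) rested 2 h at 37 degrees C. Next, compounds were pinned in and TGF-beta added to 500 pg/mL final. After 18 h, GFP was imaged per cell and summed per well.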
# RORgamma inh: inhibitors of mouse ROR gamma transcriptional activity. P51450. Drosophila S2 Gal4-RORgamma UAS-luciferase reporter, 20 h. Potency, µM (top dose mostly 53.6 µM), inactives show at the highest dose activity change, negative = inhibition, usual class: inhibitors. 310,000 tested, 5.4% active. AID 2551; also: % is scaled to controls: 0 for no effect and ±100 for the full control effect; nearly all actives have a fitted effect of over 60% in size
# Target sequence (P51450 whole entry, looked up, the tested form may be a part): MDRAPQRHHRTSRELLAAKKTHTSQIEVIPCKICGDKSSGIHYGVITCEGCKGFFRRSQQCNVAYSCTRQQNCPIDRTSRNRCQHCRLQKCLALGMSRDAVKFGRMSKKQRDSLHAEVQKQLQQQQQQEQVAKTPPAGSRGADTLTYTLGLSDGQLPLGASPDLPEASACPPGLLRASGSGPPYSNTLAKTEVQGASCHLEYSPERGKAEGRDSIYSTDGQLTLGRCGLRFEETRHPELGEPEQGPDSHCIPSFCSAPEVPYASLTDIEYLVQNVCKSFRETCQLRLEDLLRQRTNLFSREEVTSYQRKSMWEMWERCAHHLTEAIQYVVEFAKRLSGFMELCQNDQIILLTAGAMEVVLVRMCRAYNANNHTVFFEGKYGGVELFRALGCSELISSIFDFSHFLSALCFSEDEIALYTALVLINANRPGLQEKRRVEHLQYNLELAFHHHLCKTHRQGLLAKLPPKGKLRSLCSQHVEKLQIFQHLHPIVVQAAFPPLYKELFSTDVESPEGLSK
#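 Schneider cells (Drosophila), stable Gal4 DBD–ROR gamma + UAS-luc; 1 hr cmpd preincubation; Cu2+ induction 700 uM final; 20 hr ambient; luminescence.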
# HepG2 viability: HepG2 cytotoxicity, counter-screen for TGF-b inhibitors; HepG2 CAGA-GFP viability, ATP luminescence, 18 h; Potency, µM (series often up to 46.1 µM), for the others: at the highest dose activity change, negative = cytotoxicity, hits mostly cytotoxic; 410,000 tested, 0.76% active; AID 588856
#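 HepG2 CAGA-GFP cells (1000/well, DMEM with 1% FBS) received compound, then TGF-beta at 500 pg/mL final, and were incubated 18 hours at 37 degrees C. Viability was read by CellTiter-Glo luminescence. Media-only wells were set as complete cell-killing and DMSO as no toxicity.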
# ATXN2 expr inh: inhibitors of ATXN2 expression. 360,000 tested, 0.72% active. HEK-293 ATXN2-luciferase reporter, luminescence, 24 h. Potency, µM (top dose mostly 57 µM), inactives show top-dose activity change, negative = inhibition, hits mostly inhibitors. AID 1745845; also: % is scaled to controls: 0 for no effect and ±100 for the full control effect; nearly all actives have a fitted effect of over 55% in size
#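 qHTS (up to 57 uM final) was run with 24 h compound exposure of reporter cells at 37 °C. Each well was multiplexed: SteadyGlo luminescence measured ATXN2-luciferase expression after a fluorogenic Gly-Phe-AFC viability readout (25 uM final).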
# Gal4-VP16 FLuc: counter-screen for ROR gamma inhibitors: Gal4-VP16 reporter. Drosophila S2 Gal4-VP16 UAS-luciferase, luminescence, 20 h. Potency, µM (highest dose often 53.6 µM), for the others: top-dose activity, negative = inhibition, actives largely listed as inhibitors. 310,000 tested, 3.5% active. AID 2546;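 also: Gal4-VP16 expression switched on by copper sulfate through the metallothionein promoter; % is scaled to controls: 0 for no effect and ±100 for the full control effect; nearly all actives have a fitted effect of over 50% in size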
# Starred values were filed as active, the others as inactive; i = inactive; ? = inconclusive; nt = no result given; ! = repeats disagree. Calls follow the shape of the dose curve; as a rule, active = well fitted curve in the direction sought with a large enough effect; inconclusive = small, poorly fitted or top-dose-only effect, or another doubt; inactive = no such curve, though single readings can be large; an effect the other way counts as inactive or inconclusive. Potency is read from the fitted curve at half-maximal effect.
SMILES,ATXN viability,TGFb SMAD3 inh,RORgamma inh,HepG2 viability,ATXN2 expr inh,Gal4-VP16 FLuc
CSc1ccc(/C=N/Nc2nc(C)cc(C)n2)cc1,i,-21%,11µM*,3%,5%,?
O=S1(=O)C=C(Sc2nnc(-c3ccccc3)o2)c2ccccc21,nt,10µM*,1.8µM*,14µM*,10µM*,3.2µM*
O=S(=O)(NCc1ccc(F)cc1)c1ccc2[nH]c3c(c2c1)CCCC3,?,18µM*,nt,-103%,0%,nt
COc1ccc(NC(=O)CN(c2cc(C)cc(C)c2)S(=O)(=O)c2c(C)noc2C)cc1Cl,?,-59%,nt,-43%,?,nt
O=C1c2[nH]nc(-c3ccccc3O)c2C(c2cccc(OCc3ccccc3)c2)N1CCCO (centres undefined),nt,10µM*,nt,-102%,nt,nt
NC(=S)N/N=C/c1c(O)ccc2ccccc12,?,?,1.1µM*,-49%,nt,4µM*
CC1CN(CC(=O)N2CCN(Cc3nccn3C)CC2)Cc2cc(Cl)ccc2O1 (centres undefined),i,nt,nt,nt,nt,nt
CCCn1c(SCc2nc(-c3cc(OC)ccc3OC)no2)nnc1-c1ccc(Cl)cc1,?,?,nt,-20%,0%,nt
CC1=Nc2ccccc2/C1=C/c1sc(=N)n(-c2nccs2)c1O,?,31%,0.63µM*,-15%,?,0.79µM*
CCc1ccccc1NC(=S)N(CCN(C)C)C(C)c1ccccn1 (centres undefined),i,-26%,?,4%,-1%,2%
C/C(=C(/OCCOc1ccc(Cl)cc1)c1ccc(Cl)cc1Cl)n1ccnc1,i,nt,nt,nt,-27%,nt
Nc1nc(-c2ccccn2)nc(N)c1Cc1ccc(Cl)cc1Cl,i,1%,4µM*,-17%,?,8.9µM*
COc1ccc(C2=NN(C(=O)c3cccs3)C(c3ccccc3O)C2)cc1 (centres undefined),?,13µM*,?,-98%,nt,-14%
COC(=O)c1cn([C@@H]2C[C@@H](C(=O)Nc3cccc(SC)c3)N(C3CCCC3)C2)nn1,i,nt,nt,nt,nt,nt
CCCNC(=O)c1ccc(Cn2c(=O)c3cccn3c3cccnc32)cc1,nt,20%,nt,-5%,nt,nt
COc1ccc2[nH]cc(CCNc3ncncc3-c3cccc(NS(C)(=O)=O)c3)c2c1,nt,nt,5%,nt,nt,-1%
COc1ccc(CNC(=O)Cn2ncc3c(=O)oc4ccccc4c32)c(OC)c1,i,-10%,nt,-3%,-7%,nt
CCNC(=S)NS(=O)(=O)c1ccccc1,i,14%,?,1%,5%,-3%
O=C(N/N=C/c1ccc(Br)o1)c1ccc2c(c1)OCCO2,i,11%,11µM*,7%,28%,?
Cc1ccc(C)c(NC(=S)Nc2ccc(S(=O)(=O)Nc3ncccn3)cc2)c1,?,7%,?,6%,8%,?
COc1ccc(OC)c2[nH]c(=O)c(CCNC(=S)NC(C)(C)C)cc12,i,-29%,4.5µM*,-27%,nt,11µM*
CC(C)Cn1c(C23CC4CC(CC(C4)C2)C3)n[nH]c1=S,i,-28%,3.2µM*,-26%,-15%,3.2µM*
Cc1cn2cc(C(=O)N(C)CCO)cc(N[C@@H]3CCOc4cccc(C)c43)c2n1,nt,nt,nt,nt,3%,nt
COC(=O)CN1C(=O)CSc2ccc(S(=O)(=O)Nc3cccc(Br)c3)cc21,nt,-33%,nt,-32%,nt,nt
CCc1ccc(-n2nc(C)c3c(C)cc(=O)n(CC(=O)N4CCCc5ccccc54)c32)cc1,i,13%,nt,-4%,4%,nt
O=C(N[C@@H]1C/C=C\C[C@@H](CC(=O)N(CCO)Cc2ccccc2)C(=O)NC[C@H](c2ccccc2)OC1=O)OCC1c2ccccc2-c2ccccc21,?,?,nt,-60%,?,nt
CCc1cccc(CC)c1NC(=O)N1Cc2[nH]nc(NC(=O)c3ccc(N4CCN(C)CC4)cc3)c2C1,nt,nt,nt,nt,-1%,nt
